# Source: PubChem BioAssay
# hcDAF-12 act – H. contortus DAF-12 nuclear receptor activators, primary screen, cell-based, luminescence, HEK293, lit1-tk-luc reporter; HEK293 hcDAF-12 lit1-tk-luc reporter; 0% DMSO, 100% Δ7-dafachronic acid; activation, % at 6.8 µM; 370,000 tested, 1.4% active;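 active = activation above the mean of all tested compounds plus 3 SD, cut at about 5.5% in these data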;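 also: 100% = response to 3 µM Δ7-dafachronic acid high control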
# ssDAF-12 act – S. stercoralis DAF-12 nuclear receptor activators, primary screen, cell-based, luminescence, HEK293, GRIP1 co-expression, lit1-tk-luc | Nuclear hormone receptor DAF-12 (Strongyloides stercoralis) | 370,000 tested, 1% active | activation, % at 6.8 µM | HEK293 ssDAF-12/GRIP1 lit1-tk-luc reporter; % of 3 µM dafachronic acid response;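 active = activation above the mean over all tested compounds plus 3 SD, cut at about 0.9% in these data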;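 also: 0% = DMSO-only wells and 100% = 3 µM delta7-dafachronic acid wells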
# DAX1 StAR inh – DAX1 (NR0B1) inhibitors on StAR promoter, primary screen, cell-based, luminescence, SF-1 (NR5A1), full-length DAX-1; HEK293T StAR-luciferase reporter, SF-1/DAX-1 repression relief; inhibition, % at 6.8 µM; 370,000 tested, 1.1% active; AID 652010, 2013;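 active = inhibition above the mean over all tested compounds plus 3 SD, cut at about 3.6% in these data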;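 also: 0% = DAX-1 cells with DMSO and 100% = cells lacking DAX-1 with DMSO; higher inhibition means more luminescence from relief of DAX-1 repression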
# SMARCA2 act – SMARCA2 (BRM) function activators, primary screen, cell-based, luminescence, high throughput | 370,000 tested, 1% active | MG213 cells, MMTV-luciferase reporter, dexamethasone, overnight | activation, % at 9.1 µM; in the data active = activation above about 7.8%;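 also: 0% = vehicle wells and 100% = reference activator wells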
# hgDAF-12 ag – H. glycines DAF-12 receptor agonists, primary screen, cell-based, luminescence, HEK293, GAL4 fusion, UAS-luciferase; HEK293 GAL4-hgDAF12 UAS-luciferase reporter, agonist luminescence; normalized to butyrate control; activation, % at 6.8 µM; AID 687014, 2013; 370,000 tested, 1.8% active; Nuclear hormone receptor DAF-12 (Heterodera glycines), GAL4 fusion;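 active = activation above a cutoff set at the mean of all screened compounds plus 3 SD, cut at about 10% in these data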;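 also: 0% = DMSO wells and 100% = sodium butyrate wells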
# Numbers without * were called inactive; . = no result shown. Only some compounds are listed: those with a hit (about 4.2% of all), similar ones and a draw of the others.
SMILES,hcDAF-12 act,ssDAF-12 act,DAX1 StAR inh,SMARCA2 act,hgDAF-12 ag
COC(=O)[C@]12C[C@H](CC(=O)NCCc3ccccc3OC)C(=O)N(Cc3ccc4c(c3)OCO4)C1=C[C@H](COCc1ccccc1)O[C@@H]2C,-1.9,-1.1,-1.4,-0.4,0.2
C/C(=N\NC(=O)c1c[nH]c2ccccc12)c1ccc(C)o1,5.7*,2.7*,2.1,2.8,5.6
Cn1c(/N=C/c2c(O)ccc3ccccc23)nc2ccccc21,0.0,1.3*,-1.4,1.5,-2.6
CC(=O)C1=C(O)C(=O)N(CCc2c[nH]c3ccccc23)C1c1cccc(O)c1 (stereo unspecified),5.7*,0.2,0.4,-2.0,0.5
Cc1ccc(OC(=O)c2cccc(S(=O)(=O)N3CCCC3)c2)c(-n2nc3ccccc3n2)c1,0.8,-0.8,1.6,1.0,11.3*
c1ccc(C2CSc3ccccc3N2)cc1 (stereo unspecified),5.6*,0.2,1.4,7.7,5.6
Cc1cc(OCc2cc(C(=O)N(C)Cc3ccccn3)no2)cc(C)c1Cl,1.1,-0.3,1.1,7.7,11.3*
O=C(C1CCC1)N1CCc2cc(S(=O)(=O)C3CCN(Cc4ccc(F)cc4)CC3)ccc21,-0.9,-1.1,0.3,-3.5,1.0
NC(=O)c1ccccc1NC(=O)/C=C/c1ccccc1,2.0,-0.2,3.4,1.6,11.4*
COc1ccc(NC(=O)c2ccc(-c3ccccc3C(F)(F)F)o2)cc1,-0.8,-1.2,-0.2,7.9*,2.1
CC(=O)Nc1nc2ccc(NC(=O)c3ccco3)cc2s1,0.7,-0.7,0.9,-0.2,3.8
Cc1cc(NCCCN2CCOCC2)n2ncc(-c3ccccc3)c2n1,6.0*,1.3*,2.9,4.5,10.7*
COC(=O)[C@]12CCCCC=C1N(Cc1ccccc1)C(=O)[C@H](CC(=O)NCC1CCCCC1)C2,0.1,-1.2,-0.4,-0.8,-1.6
CCc1ccc2[nH]c(C(=O)Nc3ccc(C)c(F)c3)cc2c1,5.8*,0.5,0.3,0.7,6.9
NC(N)=N/N=C/c1ccc(OCc2ccc(Cl)cc2)cc1,-0.6,-1.3,0.9,-2.0,12.5*
C[C@@H]1CN([C@@H](C)CO)C(=O)c2cccc(NC(=O)Nc3cccc4ccccc34)c2O[C@H]1CN(C)S(=O)(=O)c1ccc(Cl)cc1,-0.8,-1.5,.,.,-5.6
O=C(Nc1cccnc1Cl)c1cccnc1Cl,-0.7,-1.6,-0.5,-0.5,-0.4
Cc1ccc(N(CCC#N)C(=O)CSc2nc3ccccc3c(=O)[nH]2)cc1,-1.5,-0.9,3.7*,-0.2,1.8
COc1cccc(C2NC(=S)N(Cc3ccccc3)C(C)=C2C(C)=O)c1 (stereo unspecified),-0.2,-1.8,0.0,-0.3,-2.5
CC(C)(C)c1ccc(C(=O)Nc2cccc(S(=O)(=O)NC3=NCCC3)c2)cc1,2.9,-1.1,4.0*,3.9,7.8
O=C(NC1CC1)c1cccc(-c2cncc3nccn23)c1,-1.2,-0.3,-0.3,3.2,4.0
Cn1c(-c2ccc(C=O)s2)nc2ccccc21,2.7,-0.4,0.2,4.7,12.0*
O=S(=O)(c1ccc(OCC(O)CNC23CC4CC(CC(C4)C2)C3)c(Cl)c1)N1CCOCC1 (stereo unspecified),0.0,-1.6,0.0,7.8*,1.9
COc1ccccc1NC(=O)CC1SC(=N)N(c2ccccc2)C1=O (stereo unspecified),1.5,-1.6,-0.2,-2.8,-0.3
O=C(COC(=O)c1ccc(F)cc1F)Nc1cccc(S(=O)(=O)N2CCOCC2)c1,-2.2,-0.8,3.6*,-2.0,1.6
SMILES,hcDAF-12 act,ssDAF-12 act,DAX1 StAR inh,SMARCA2 act,hgDAF-12 ag
Cc1nn2c(-c3ccncc3)ccnc2c1Cl,0.4,-1.4,0.1,3.2,11.7*
O=C1C[C@@H]2CCN3C(=O)CCC[C@@H]([C@H]23)[C@@H]1Cc1ccccc1,-0.6,-1.0,3.9*,0.9,-1.0
OC(c1cccs1)(c1cccs1)C1C[N+]2(CF)CCC1CC2 (stereo unspecified),5.8*,-0.9,0.0,-1.2,0.3
CCN(CC)CCNC(=O)c1cc2c(=O)n(C)c3ccccc3c2n1C,-1.5,-0.4,4.2*,0.4,3.7
Nc1nnc(-c2ccc(F)cc2)s1,-1.7,-1.3,0.4,1.2,2.2
Oc1nc(Nc2ccc(F)cc2)sc1/C=C1\C=Nc2ccccc21,1.0,-0.5,-0.9,-1.6,-1.6
Cc1nn(CC(=O)OC(C)C(=O)Nc2ccccc2[N+](=O)[O-])c(C)c1[N+](=O)[O-] (stereo unspecified),0.5,3.5*,0.4,-4.5,-1.0
c1ccc2c(-c3nc(-c4ccncc4)no3)cccc2c1,0.8,-0.6,-0.1,3.1,3.3
Nc1nc(=O)c2ccccc2s1,-0.8,-0.9,-0.1,5.4,-2.5
Cc1nc2cc(NC(=O)Nc3cccc([N+](=O)[O-])c3)ccc2n1C,2.2,-0.7,2.5,5.3,11.2*
COc1ccc2[nH]cc(/C=C/C(=O)c3ccccc3)c2c1,5.3,0.2,1.5,5.3,10.6*
Cc1cc(OCC(=O)N2CCCCCC2)ccc1[N+](=O)[O-],0.2,0.7,2.0,3.8,12.3*
Cc1sc(NC(=O)c2ccccc2F)c(CN2CCCCC2)c1C,6.2*,-0.7,0.7,3.8,8.5
CC(=O)c1nn(-c2cccc(Br)c2)cc1C(=O)c1ccccc1,-0.2,-1.6,0.1,-2.4,-1.7
COc1ccc(C)cc1N(C(=O)c1ccccc1F)c1nc2ccccc2s1,2.9,-0.3,-0.5,2.9,0.7
CCCSc1nnc(-c2ccco2)n1C,-0.8,-1.0,-0.5,-1.6,3.0
Cc1cc(C)c(C(=O)CN2C(=O)NC3(CCCCC3)C2=O)cc1C,6.2*,-0.8,0.9,0.7,0.9
Cc1ccccc1CN1C(=O)CSCC1(C)C(=O)Nc1ccc2c(c1)OCCO2 (stereo unspecified),0.0,0.0,-1.2,-3.0,-2.4
COc1ccc(/C=C/C(=O)OCC(=O)Nc2ncc(Cl)cc2Cl)cc1,1.8,1.1*,-0.6,2.1,0.5
Cc1cc(Cl)n2ncc(-c3ccccc3)c2n1,2.0,-1.3,0.5,1.3,6.2
O=S1(=O)c2c(NCc3ccco3)cccc2Oc2ccccc2CN1Cc1cn(Cc2ccc(Cl)cc2)nn1,-2.9,-0.9,0.7,-3.2,-3.8
CC(=O)Nc1ccc(NC(=O)c2oc3cc(C)c(C)cc3c2C)cc1,-2.6,-1.7,0.3,-3.0,-0.2
COC[C@H]1O[C@]2(c3ccccc3)CO[C@H]1[C@@H](/C=C/c1ccccc1)C2,-0.9,-1.0,-0.3,-2.7,-0.5
